# PMC12751014, “Non-Catalytic Inhibitors of the p38/MK2 Interface: Repurposing Approved Drugs to Target Neuroinflammation in Alzheimer’s Disease” (Journal of Medicinal Chemistry, 2025)
# Among all 1,900 compounds or so, about 50 (3%) showed an effect of 50% or more. The sample as a whole holds a higher share of strong results than the screen did.
# Target: p38/MK2 protein–protein interaction (VF-p38α / GST-MK2) (Homo sapiens, UniProt Q16539)
# Assay: primary screen, percent of control activity; higher = less effect of the substance
# Parameters: species or system HEK293T cell lysate transfected with VF-p38α and GST-MK2; unclear (methods say 'quintuplet replicates')
# Procedure: The TR-FRET assay was conducted in a 1536-well plate (Corning, catalog no. 3724) with HEK293T cell lysate transfected with VF-p38α and GST-MK2. Cell-lysate concentration was optimized with a titration experiment. Anti-Flag-Tb and anti-GST-d2 antibodies (Revvity, catalog no. 61FGBTLB) were used to couple p38α and MK2, respectively. A multiple-drop Combi dispenser (Thermo Scientific) combined reaction mixtures in quintuplet replicates. The TR-FRET signals were measured using a BMG Labtech PHERAstar FSX plate reader and normalized to the percent of DMSO control.
# p38/MK2 protein–protein interaction (VF-p38α / GST-MK2), sequence (Q16539 2-360 limits assumed): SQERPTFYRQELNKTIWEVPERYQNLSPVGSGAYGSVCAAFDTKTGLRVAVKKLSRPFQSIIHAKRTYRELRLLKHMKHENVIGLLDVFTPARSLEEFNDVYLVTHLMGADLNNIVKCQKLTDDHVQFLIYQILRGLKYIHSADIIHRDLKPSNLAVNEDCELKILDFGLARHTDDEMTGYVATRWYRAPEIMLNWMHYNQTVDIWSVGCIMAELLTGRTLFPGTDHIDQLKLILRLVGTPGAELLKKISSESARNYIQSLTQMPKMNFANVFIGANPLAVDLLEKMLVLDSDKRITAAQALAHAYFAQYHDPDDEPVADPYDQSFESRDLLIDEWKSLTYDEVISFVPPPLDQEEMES
row,Structure (SMILES),Pct of control [%]
1,Cc1cccc(N(C)C(=S)Oc2ccc3ccccc3c2)c1,101
2,CC(=O)OC1(C(C)=O)CCC2C3C=C(C)C4=CC(=O)CCC4(C)C3CCC21C (stereo not drawn),106
3,CC(C)Cc1ccc(C(C)C(=O)O)cc1 (stereo not drawn),93
4,COc1c(C)cnc(Cn2cnc3c(Cl)nc(N)nc32)c1C,111
5,Cc1cc(C(C#N)c2ccc(Cl)cc2)c(Cl)cc1NC(=O)c1cc(I)cc(I)c1[O-].[Na+] (stereo not drawn),46.2
6,O=C(Oc1ccc([N+](=O)[O-])cc1)N1CCC(C(O)(c2ccc3c(c2)OCO3)c2ccc3c(c2)OCO3)CC1,94.2
7,CN(C)CC(c1ccc(O)cc1)C1(O)CCCCC1 (stereo not drawn),98.6
8,CN(C)CCC(c1ccc(Cl)cc1)c1ccccn1.O=C(O)C=CC(=O)O (stereo not drawn),93.2
9,CCCCCCCCc1ccc(CCC(N)(CO)CO)cc1.Cl,203
10,Cc1cc(Nc2ccc(NC(=O)c3ccc(Nc4ccnc5ccccc45)cc3)cc2)nc(N)n1,17.7
11,N#Cc1c(O)c2c(-c3ccc(-c4ccccc4O)cc3)csc2[nH]c1=O,94.7
12,CC(=CC(=O)Nc1ccccc1C(=O)O)c1ccc2ccccc2c1,105
13,Cl.O=C(O)Cc1cccc(OCCCN(Cc2cccc(C(F)(F)F)c2Cl)CC(c2ccccc2)c2ccccc2)c1,39.4
14,CCC(NC(C)C)C(O)c1ccc(O)c(O)c1.CS(=O)(=O)O (stereo not drawn),90
15,Cl.Cl.O=C1c2c(O)ccc(O)c2C(=O)c2c(NCCNCCO)ccc(NCCNCCO)c21,92
16,Cc1ccc(Sc2cncc3sc(C(N)=O)cc23)cc1,96.8
17,CCC1OC(=O)C(C)C(OC2CC(C)(OC)C(O)C(C)O2)C(C)C(OC2OC(C)CC(N(C)C)C2O)C(C)(O)CC(C)C(=NOCOCCOC)C(C)C(O)C1(C)O (stereo not drawn),103
18,Cc1c(CN2CCN(C(=O)C(C)O)CC2)sc2c(N3CCOCC3)nc(-c3cnc(N)nc3)nc12 (stereo not drawn),96.8
19,COc1cccc2c1C(=O)c1c(O)c3c(c(O)c1C2=O)CC(O)(C(=O)CO)CC3OC1CC(N)C(OC2CCCCO2)C(C)O1 (stereo not drawn),56.6
20,CC(=Cc1ccc(C(=O)O)cc1)c1ccc2c(c1)C(C)(C)CCC2(C)C,78.8
21,CN(C)CCOC(C)(c1ccccc1)c1ccccn1.O=C(O)CCC(=O)O (stereo not drawn),101
22,C=C1C(=O)[C@]23[C@H](O)[C@H]1CC[C@H]2[C@@]12CO[C@]3(O)[C@@H](O)[C@@H]1C(C)(C)CC[C@@H]2O,42.8
23,O=C(CCCCCCC(=O)Nc1ccc([C@H]2O[C@@H](CSc3nc(-c4ccccc4)c(-c4ccccc4)o3)C[C@@H](c3ccc(CO)cc3)O2)cc1)NO,20.4
24,Cc1cccc(C#Cc2ccccc2)n1,29.7

row,Structure (SMILES),Pct of control [%]
1,COc1cc2nc(N3CCN(C(=O)C4COc5ccccc5O4)CC3)nc(N)c2cc1OC.CS(=O)(=O)O (stereo not drawn),41.5
2,CC(C)(C)CC(C)(C)c1ccc(O)c(Cc2ccc(Cl)cc2Cl)c1,88.3
3,CCCCCCCCCCCCCCCC(=O)OCC(O)C1OC(=O)C(O)=C1O (stereo not drawn),33.2
4,Cc1cccc(C(C)c2cnc[nH]2)c1C.Cl (stereo not drawn) [S3060],91.6
5,CS(=O)(=O)Nc1ccc([N+](=O)[O-])cc1Oc1ccccc1,95.3
6,O=[N+]([O-])c1ccc2c(c1)S(=O)(=O)C=C2,58.2
7,CC1=CC(=O)NS(=O)(=O)O1.[K],95.6
8,CCCC1OC2CC3C4CCC5=CC(=O)C=CC5(C)C4C(O)CC3(C)C2(C(=O)CO)O1 (stereo not drawn),101
9,NC(N)=NS(=O)(=O)c1ccc(N)cc1,105
10,C[C@@H]1[C@H](O)[C@@H](C)/C=C/C=C/C=C/C=C/C=C/C=C/C=C/[C@H](O[C@@H]2O[C@H](C)[C@@H](O)[C@H](N)[C@@H]2O)C[C@@H]2O[C@](O)(C[C@@H](O)C[C@@H](O)[C@H](O)CC[C@@H](O)C[C@@H](O)CC(=O)O[C@H]1C)C[C@H](O)[C@H]2C(=O)O,48.7
11,COc1ccc2nc([S@@+]([O-])Cc3ncc(C)c(OC)c3C)[nH]c2c1,89.4
12,Cc1cccc(C)c1NC(=O)C1CCCCN1C.Cl (stereo not drawn),95.5
13,N#CC(c1ccc(Cl)cc1)c1c(Cl)cc(-n2ncc(=O)[nH]c2=O)cc1Cl (stereo not drawn),72
14,Cc1ccc(C(=O)N(CCCN)C(c2nc3cc(Cl)ccc3c(=O)n2Cc2ccccc2)C(C)C)cc1 (stereo not drawn),97.1
15,CN(c1ncccc1CNc1nc(Nc2ccc3c(c2)CC(=O)N3)ncc1C(F)(F)F)S(C)(=O)=O.Cl,76.7
16,O=c1c(O)c(-c2ccc(O)cc2)oc2cc(O)cc(O)c12,75.1
17,CCOC(=O)C1=C(COCCN)NC(C)=C(C(=O)OC)C1c1ccccc1Cl.O=S(=O)(O)c1ccccc1 (stereo not drawn),91.6
18,CN(c1ncccc1CNc1nc(Nc2ccc3c(c2)CC(=O)N3)ncc1C(F)(F)F)S(C)(=O)=O,106
19,Cc1cc(-c2ncc(CC(=O)Nc3ccc(-c4cnccn4)cn3)cc2C)ccn1,98
20,O=C(C=Cc1ccc2ccccc2n1)c1ccncc1,39.1
21,CC(=O)Nc1cccc(-n2c(=O)n(C3CC3)c(=O)c3c(Nc4ccc(I)cc4F)n(C)c(=O)c(C)c32)c1,93.7
22,Nc1ccc(-c2ccc3ncc4ccc(=O)n(-c5cccc(C(F)(F)F)c5)c4c3c2)cn1,87.9
23,Cc1coc2c1C(=O)C(=O)c1c-2ccc2c1CCCC2(C)C,79.4
24,C[C@@H]1C/C=C/C=C/C=C/C=C/[C@H](O[C@@H]2O[C@H](C)[C@@H](O)[C@H](N)[C@@H]2O)C[C@@H]2O[C@](O)(C[C@@H](O)C[C@H]3O[C@@H]3/C=C/C(=O)O1)C[C@H](O)[C@H]2C(=O)O,97.8
